# Screening data as filed in PubChem.
# Many of the other results were omitted from the sample, so hits are more common in it than they were.
# VHR inh color – VHR1 (DUSP3) phosphatase inhibition; inhibition, % at 20 µM; recombinant VHR phosphatase, colorimetric substrate read-out; 50,000 compounds, 0.7% hits; in the data active = inhibition above about 60%
# Target sequence (P51452 whole entry, looked up): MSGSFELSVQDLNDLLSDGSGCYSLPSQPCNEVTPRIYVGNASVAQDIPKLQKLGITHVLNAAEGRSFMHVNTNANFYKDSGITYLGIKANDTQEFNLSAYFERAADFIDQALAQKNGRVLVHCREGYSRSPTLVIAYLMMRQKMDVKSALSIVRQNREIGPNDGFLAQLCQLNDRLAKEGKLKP
# The depositor's hits bear a star.
SMILES,VHR inh color
CCCC1=NN2C(=N)/C(=C/c3cc(OC)ccc3OC)C(=O)N=C2S1,112*
CC1=C(C(=O)OCc2ccccc2)C(c2ccc(F)c(Br)c2)CC(=O)N1 (centres undefined),5
O=C1S/C(=C\c2ccccc2[N+](=O)[O-])C(=O)N1Cc1ccccc1,-3
COc1cc(C=O)c(Br)cc1OCc1ccccc1Cl,-14
O=C(Nc1ccc(-c2nc3ccccc3s2)c(O)c1)c1cc2ccccc2o1,-7
C/C(=C\C(=O)c1ccc(Cl)cc1)Nc1ccc(Br)c(Cl)c1,8
Oc1c(C=C2N=c3ccccc3=N2)sc(=S)n1-c1cccc(C(F)(F)F)c1,5
Cc1ccccc1N1C(=O)NC(=O)/C(=C/c2cn(CC(=O)Nc3ccccc3)c3ccccc23)C1=O,85*
Cc1ccccc1NC(=O)CC1CCCCC1,39
O=C(Nc1ccccc1C(F)(F)F)c1ccc2ccccc2c1,16
O=C1C=C(NCc2ccc(F)cc2)CC(c2ccccc2)C1 (centres undefined),-1
CN(C)c1ccc(/C=N/N=C2/NC(=O)C(c3ccccc3)(c3ccccc3)S2)cc1,-4
CCC1CCc2c(sc(N)c2C#N)C1 (centres undefined),-16
c1ccc(NCc2ccc3c(c2)OCO3)cc1,7
Cc1ccccc1NC(=O)c1cc2ccccc2c(/C=N/n2cnnc2)c1O,94
CCOc1cc(C=C2C(=O)NC(=O)NC2=O)ccc1OCc1ccc(Cl)cc1,2
Cc1cc(=O)[nH]c2cc(-c3ccccc3)nn12,97*
C#CCn1cc(/C=C2\C(=O)NC(=O)N(c3ccc(Cl)cc3)C2=O)c2ccccc21,82*
Nc1nc(-c2ccccc2)cc(N2CCOCC2)n1,-4
COC(=O)c1cc(NC(=O)CCCOc2ccc(Cl)cc2C)cc(C(=O)OC)c1,-24
Cc1ccc(OCC(O)CN2CC(C)OC(C)C2)cc1C (centres undefined),-23
N#C/C(=C/c1ccc(C#N)cc1)C(=O)Nc1cccc(Br)c1,-14
O=Cc1cn(CCOc2ccc(Cl)cc2)c2ccccc12,2
COc1cccc(N2C(=O)NC(=O)/C(=C/C=C/c3ccccc3[N+](=O)[O-])C2=O)c1,21
O=C(CCN1C(=O)c2ccccc2C1=O)NCc1ccncc1,-18
SMILES,VHR inh color
N#Cc1c(-c2ccccc2)cc(-c2ccccc2Cl)c(C#N)c1N,7
O=C1C(=O)c2ccccc2C(O)=C1c1ccc([N+](=O)[O-])cc1,-6
O=C(COc1ccc(Cl)cc1Cl)Oc1ccccc1,84*
CCN(CC)c1ccc(NC(=O)c2ccc(-c3cccc(Cl)c3)o2)cc1,-23
CCC(=O)N1c2ccccc2NC2=C(C(=O)CC(c3ccccc3)C2)C1c1cccc(Br)c1 (centres undefined),4
CC1=C(C#N)c2nc(N)c(C#N)c(C)c2/C1=C\c1ccc(-c2cccc(Cl)c2)o1,17
CCc1ccccc1NC(=O)c1ccc(CN(c2cccc(Cl)c2)S(C)(=O)=O)cc1,6
CCCC1=NN2C(=N)/C(=C/c3ccc(-c4ccc([N+](=O)[O-])cc4Br)o3)C(=O)N=C2S1,111*
COc1ccc(S(=O)(=O)N(CC(=O)NC2CCCCC2)c2cc(C)cc(C)c2)cc1OC,-27
Cc1[nH]c2ccccc2c1/C=C/c1nc2ccccc2c(=O)n1-c1cccc([N+](=O)[O-])c1,78*
O=C1CC(c2ccc(F)c(F)c2)c2cc(Br)c3ccccc3c2N1 (centres undefined),6
CCN(CC)C(=O)c1sc(NC(=O)c2cc(OC)cc(OC)c2)c(C(=O)OC)c1C,95*
Cc1ccc(C(=O)NC(=S)Nc2c[nH]c(=O)[nH]c2=O)cc1,20
CCOc1cc(C(=O)Nc2sc(C(=O)N(CC)CC)c(C)c2C(=O)OC(C)C)cc(OCC)c1OCC,-8
Cc1ccc(OCC(=O)Nc2nc(-c3ccccc3)cs2)cc1C,93*
